# Test results from PubChem BioAssay AID504332 (National Center for Advancing Translational Sciences (NCATS), 2011).
# The campaign covered roughly 350,000 compounds. About 31,000 (8.9%) were called active. Not shown: some 15% with an inconclusive outcome. Calls follow the shape of the dose curve; as a rule, active = well fitted inhibition curve with a large enough effect; inconclusive = small, poorly fitted or top-dose-only effect; inactive = no such curve, though single readings can be large or run the other way. The list comes from a sample in which actives are over-represented; it also holds similar structures and randomly drawn compounds. A call without a number means that no potency is given here.
# Target: Histone-lysine N-methyltransferase EHMT2 (Homo sapiens) (UniProt Q96KQ7)
# Sequence (Q96KQ7 913-1193 limits assumed): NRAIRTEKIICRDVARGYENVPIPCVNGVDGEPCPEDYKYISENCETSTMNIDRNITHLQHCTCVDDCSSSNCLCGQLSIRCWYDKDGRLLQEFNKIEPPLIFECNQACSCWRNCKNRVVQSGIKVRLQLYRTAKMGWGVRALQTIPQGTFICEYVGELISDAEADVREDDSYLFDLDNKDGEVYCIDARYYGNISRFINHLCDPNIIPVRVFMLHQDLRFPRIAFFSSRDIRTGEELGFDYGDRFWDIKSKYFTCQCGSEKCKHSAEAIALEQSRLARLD
# Assay: qHTS Assay for Inhibitors of Histone Lysine Methyltransferase G9a; also: nearly all actives have a fitted effect of over 75% in size
# Conditions: G9a H3K9 monomethylation, AlphaScreen, 2 h; series mostly up to 59 µM
# Method in brief: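 Signal arises when biotinylated H3K9 peptide, once monomethylated, bridges streptavidin donor and antibody-captured acceptor beads. Enzyme at 20 nM was preincubated 15 min with test compounds; peptide 500 nM and SAM 20 uM then reacted for 2 h.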
# Potency is read from the fitted curve at half-maximal effect.
Structure (SMILES),Potency,"activity, negative = inhibition"
CC(=O)NC(Cc1ccccc1)C(=O)NC1CCN(c2ncccc2[N+](=O)[O-])CC1 (configuration not stated),inactive,–
Cc1ccc(-n2nc(C)c3c(C)cc(=O)n(CC(=O)Nc4ccc(C(C)C)cc4)c32)cc1,inactive,–
CC(=O)Nc1ccc(S(=O)(=O)Nc2nccc(/C=C/c3ccccc3F)n2)cc1,–,-3.27% [at 102 µM] (inactive)
N#Cc1ccc(C2N=C(c3ccccc3)NO2)cc1 (configuration not stated),inactive,–
Cc1cc(C)c2c(-c3ccc(F)cc3)c(C#N)c(=O)n(C)c2n1,inactive,–
O=C(O)c1ccc2c(c1)N(Cc1ccc(F)cc1)C(=O)c1ccccc1S2=O (configuration not stated),inactive,–
CC1=C(C(=O)Nc2cc(C)ccn2)C(c2cnn(C)c2)C2=C(CC(c3ccccc3)CC2=O)N1 (configuration not stated),inactive,–
CCOCCc1nn2c(=O)cc(COC(=O)CNC(=O)c3ccc(C(C)(C)C)cc3)nc2s1,inactive,–
CC(=O)c1ccc(NS(=O)(=O)c2ccc(-c3cc(C)no3)s2)cc1,inactive,–
COc1ccc(C)cc1NC(=O)c1cc(-c2ccccc2)nc2c1cnn2C(C)C,–,0.616% [at 12.7 µM] (inactive)
Cc1ccc(C)n1-c1nnc(N2CCC(C(=O)NCc3ccccc3Cl)CC2)s1,inactive,–
CN(C(=O)CSc1nc2ccccc2n1Cc1ccccc1C#N)c1ccccc1,inactive,–
CN1C(=O)C2(OCCCO2)c2cc(Cl)ccc21,inactive,–
O=C(O)c1ccc(Nc2nc(-c3ccccc3)c3cc(Br)ccc3n2)cc1,inactive,–
O=C(NN1C(=O)C2C3C=CC(O3)C2C1=O)c1ccncc1 (configuration not stated),44.7 µM (active),–
COc1cccc(N2C(=O)CN(Cc3ccccc3)C2=S)c1,inactive,–
O=C(C1CC(=O)N(C2CCCC2)C1)N1CCN(c2cccc(C(F)(F)F)c2)CC1 (configuration not stated),inactive,–
COc1cccc(C(=O)OCC(=O)c2[nH]c(C)c(C(C)=O)c2C)c1,–,-42.2% [at 12.7 µM] (inactive)
COc1cccc(NC(=O)C2CCN(c3cc(C)nc4c(-c5ccc(Cl)cc5)c(C)nn34)CC2)c1,inactive,–
O=C(Nc1ccc2ccccc2c1)/C(=C/c1cccc(Br)c1)NC(=O)c1ccco1,inactive,–
COc1ccc(C(=O)OCC(=O)N2CC(=O)Nc3ccccc32)cc1Br,inactive,–

Structure (SMILES),Potency,"activity, negative = inhibition"
COc1cc(Nc2nc3ccc(Cl)cc3n3cnnc23)cc(OC)c1OC,–,98.3% [at 102 µM] (inactive)
CCOC(=O)c1ccc(N2C(=O)c3n[nH]c(C)c3C2c2ccc(O)c(OC)c2)cc1 (configuration not stated),inactive,–
Cn1c(=O)[nH]c(=O)c2c1nc(NCCc1ccccc1)n2Cc1ccc(F)cc1,inactive,–
CCCCN(CCCNC(=O)c1cc(Nc2ccccc2OC)nc2ccccc12)c1ccccc1,inactive,–
O=C(COC(=O)c1cc([N+](=O)[O-])ccc1NCc1ccccc1)NC1CCCCC1,inactive,–
COc1ccccc1C(=O)NCC(=O)NCCSc1ccc(Br)cc1,inactive,–
COc1cccc(NC(=O)CN(C)C(=O)CSC(=S)N2CCCC2)c1,14.1 µM (active),–
O=c1/c(=C/c2ccc(CNS(=O)(=O)c3ccccc3)o2)sc2n1CCN=2,39.8 µM (active),–
CN1CCN(c2ccc(NC(=O)c3cc(Cl)c4c(c3)OCCO4)cc2)CC1,50.1 µM (active),–
COc1ccc(NC(=O)CCNS(=O)(=O)c2ccc3c(c2)c(=O)n(C)c(=O)n3C)cc1OC,inactive,–
Cc1c(C2=CCN(S(=O)(=O)c3ccc(Cl)cc3)CC2)c2ccccc2n1C,44.7 µM (active),–
COc1ccc(CNC(=O)CSCc2nc(-c3ccccc3F)oc2C)cc1,inactive,–
Cc1cc(NC(=O)CCN2CCN(Cc3ccccc3)CC2)ccc1Br,44.7 µM (active),–
O=c1c2ccccc2c(-c2ccc(F)cc2)nn1-c1ccc(C(F)(F)F)cc1,inactive,–
Cc1ccc(F)cc1NC(=O)CCSc1nc(-c2ccco2)cc(C(F)(F)F)n1,inactive,–
Cc1cc(C)c(SCCc2ccncc2)c(C)c1,–,58.4% [at 102 µM] (inactive)
CCOc1cc(C(=O)Nc2nnc3n2CCS3)cc(OCC)c1OCC,inactive,–
CC(C)Oc1ccc(/C=C(\NC(=O)/C=C/c2ccco2)C(=O)NCCc2nc3ccccc3[nH]2)cc1,39.8 µM (active),–
CCCCN(C(=O)c1ccc(C)o1)c1c(N)n(CCCC)c(=O)[nH]c1=O,–,4.93% [at 0.501 µM] (inactive)
CC(C)c1ccc(C2C(C#N)=C(N)Oc3c2oc(CO)cc3=O)cc1 (configuration not stated),inactive,–
O=C(Cc1ccc(Cl)cc1)NC1CCS(=O)(=O)C1 (configuration not stated),inactive,–

Structure (SMILES),Potency,"activity, negative = inhibition"
CCOc1ccc(-c2cc3c(=O)n(CC(=O)NCc4ccc(OC)cc4)ccn3n2)cc1,–,0.34% [at 12.7 µM] (inactive)
CCCCc1nc2ccccc2c(=O)n1NC(=O)c1c(O)c2cccc3c2n(c1=O)CC3,inactive,–
COc1ccc(C2CC(c3ccccc3)=NN2C(=O)COC(=O)COc2ccccc2)cc1 (configuration not stated),–,-3.35% [at 102 µM] (inactive)
CCOc1ccc(CNC(=O)C2CCN(c3nnc(-n4cccc4CNc4ccc(C)cc4)s3)CC2)cc1OC,inactive,–
COc1ccc(Cl)cc1N(C)C(=O)c1cc2c(=O)oc3ccc(C)cc3c2s1,inactive,–
CC(Sc1ncnc2c1cnn2-c1ccccc1)C(=O)Nc1ccc(N2CCOCC2)cc1 (configuration not stated),–,9% [at 0.501 µM] (inactive)
O=C(COc1ccccc1F)OCc1cc(=O)n2nc(C3CCCCC3)sc2n1,inactive,–
Cn1nnnc1SCC(=O)NNC(=O)c1ccc(Br)cc1,inactive,–
CNC(=S)NNC(=O)c1oc2nc(-c3ccccc3)cc(-c3ccco3)c2c1N,10 µM (active),–
O=C(O)CCC(=O)NCc1ccc2[nH]c3c(c2c1)CCCC3,50.1 µM (active),–
Cn1c(=O)c2sccc2n(Cc2ccc(Br)cc2)c1=O,–,4.98% [at 2.33 µM] (inactive)
O=C(O[C@@H]1[C@H](Cc2ccccc2)NS(=O)(=O)[C@H]2C[C@@H]3C=C[C@]12O3)c1ccccc1Br,–,6.72% [at 0.501 µM] (inactive)
Cc1ccc(Nc2c(-c3ccc(C)cc3)nc3cnccn23)cc1,inactive,–
CC1CCC(CN2CCN=C2N(C)C)CC1 (configuration not stated),–,11.1% [at 12.7 µM] (inactive)
Cc1c2cnn(-c3ccccc3)c(=O)c2c(C)n1CCCC(=O)N1CCN(C)CC1,79.4 µM (active),–
CCOc1ccc(CCNC(=O)CSc2cc(=O)n(C)c3ccc(Cl)cc23)cc1OCC,inactive,–
CCOC(=O)CSc1nnc(NC(=O)C2CC(=O)N(c3ccc(F)cc3)C2)s1 (configuration not stated),63.1 µM (active),–
O=C(c1cccc(Cl)c1)N1CCN(Cc2ccccc2)CC1,–,10% [at 102 µM] (inactive)
Cc1ccccc1OCC(=O)NNC(=O)c1ccc(-n2cncn2)c([N+](=O)[O-])c1,–,21.2% [at 102 µM] (inactive)
CCc1noc(C)c1C(=O)N1CCCSC1=Nc1ccccc1OC,inactive,–
